Screens deposited in PubChem by National Center for Advancing Translational Sciences (NCATS).
G9a block: G9a (human) methyltransferase inhibition. G9a H3K9 monomethylation, AlphaScreen, 2 h. 8.8% of 350,000 active. Potency, µM (top dose mostly 102 µM), most hits filed as inhibitors. Q96KQ7; note: nearly all actives have a fitted effect of over 75% in size
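Enzyme 20 nM + cpd, 15 min RT; add b-H3K9 pep 500 nM / SAM 20 uM; 2 h RT; anti-H3K9me1 Ab 0.5 ug/mL + SA donor / anti-rabbit acceptor beads 20 ug/mL each, 10 min; AlphaScreen read.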
HP1b binding inh: inhibitors of HP1-beta chromodomain binding to methylated histone tails; Potency, µM (top dose mostly 114 µM), most hits filed as inhibitors; P83916; 0.56% of 390,000 active; AID 540317; AlphaScreen HP1-beta / biotin-H3K9me3 peptide binding; note: nearly all actives have a fitted effect of over 70% in size
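AlphaScreen: HP1-beta (50 nM) preformed 30 min with biotin-H3(1-18)K9me3 peptide (50 nM) in PBS pH 7.4, 0.01% Tween-20. Compound added for 30 min at RT, then streptavidin donor/nickel chelate acceptor beads (10 ug/mL) for 30 min.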
PLK1 PBD block: blocks phosphopeptide binding to human PLK1 polo-box domain | P53350 | Plk1 PBD binding of FITC phosphopeptide, fluorescence polarization | Potency, µM, actives largely listed as inhibitors | 2.8% of 360,000 active; note: series mostly up to about 57 µM; nearly all actives have a fitted effect of over 65% in size
BAZ2B inh: inhibitors of human BAZ2B bromodomain. AlphaScreen BAZ2B-H3K14Ac peptide displacement. 4.4% of 360,000 active. Potency, µM (highest dose often 114 µM), hits mostly inhibitors. Q9UIF8; note: nearly all actives have a fitted effect of over 60% in size
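AlphaScreen luminescence quantifies BAZ2B engagement of H3K14Ac peptide; the protein and biotinylated peptide are both at 50 nM final, buffer PBS pH 7.4 with 0.01% Tween-20, all steps at room temperature.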
JMJD2A Tudor: inhibitors of human JMJD2A Tudor domain; AlphaScreen JMJD2A-Tudor / H3K4me3 peptide binding; AID 504339; 4.4% of 390,000 active; Potency, µM (titrated, usually from 114 µM), most hits filed as inhibitors; note: nearly all actives have a fitted effect of over 50% in size
Sfp inh: blocks B. subtilis Sfp PPTase activity. 3.5% of 310,000 active. AID 1490. Potency, µM, hits mostly inhibitors. Biochemical Sfp PPTase activity, qHTS;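 note: the enzyme is Sfp with the accession as filed and its product quenches rhodamine fluorescence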
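Fluorescence-quenching assay with 15 nM Sfp, 5 uM rhodamine-CoA and 12.5 uM BHQ-2-labelled ybbR peptide in pH 7.6 Hepes/MgCl2 buffer. Enzyme was pre-incubated with compound for 15 min at room temperature. Rate was taken from the 30-min fluorescence change (525/598 nm).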
Hits are given with their value; . = inactive; ? = inconclusive; / = not tested or not shown; ! = not confirmed by another sample; [ ] = another dose, or the depositor's remark. Only some compounds are listed: those with a hit (about 12% of all), similar ones and a draw of the others. Calls come from the whole dose curve; as a rule, active = well fitted curve in the direction sought with a large enough effect; inconclusive = small, poorly fitted or top-dose-only effect, or another doubt; inactive = no such curve, though single readings can be large; an effect the other way counts as inactive or inconclusive.

SMILES | G9a block | HP1b binding inh | PLK1 PBD block | BAZ2B inh | JMJD2A Tudor | Sfp inh
C=CCn1c(O)c(C2=c3ccccc3=NC2=O)c2ccccc21 | 6.3µM | ? | 17µM | 6.3µM | 10µM | 45µM
N#Cc1c(NCCO)nc(NCc2ccccc2)c2c1CCN(Cc1ccccc1)C2 | ? | . | ? | 45µM | ? | .
CC(C)(C)c1ccc(-c2n[nH]c(=S)n2C2CCCC2)cc1 | 7.9µM | . | . | . | ? | .
O=C(COC(=O)CCc1nc2ccccc2c(=O)[nH]1)Nc1ccc2c(c1)OCO2 | 56.2µM | . | . | . | . | .
Cc1ccc(Nc2nnc(SCC(=O)c3ccc(O)cc3O)s2)cc1 | 32µM | . | . | . | . | .
O=C(O)c1ccccc1C(=O)NNc1cccc(Cl)n1 | 45µM | . | . | . | . | .
COC(=O)NC(NC(=S)Nc1ccc([N+](=O)[O-])cc1)C(Cl)(Cl)Cl (stereo not given) | 10µM | . | . | . | ? | .
COc1ccc(-c2cn3cccnc3n2)cc1NC(=O)Cc1ccccc1 | . | . | / | . | . | /
CCNc1nc(N)nc(Oc2ccc(OCC(=O)OC)nn2)n1 | . | . | / | . | . | /
CCOc1ccc(OCC(=O)Nc2nccs2)cc1 | 35µM | . | . | ? | . | .
O=C(O)c1ccccc1NN=C1CCCCC1 | 8.91µM | . | . | . | ? | .
Cc1ccc(-c2n[nH]c(=O)c3ccccc23)cc1S(=O)(=O)Nc1ccc(F)cc1 | . | . | . | . | . | .
CC1(C)C(=O)N(CCN2CCC(C(=O)c3ccc(F)cc3)CC2)c2ccccc21 | 20µM! | . | . | . | . | /
S=c1[nH]nc(C23CC4CC(CC(C4)C2)C3)n1Cc1ccco1 | .[0.0925 µM] | . | . | ? | 50.1µM | .
CN1CCN(C(=O)C2=C[C@@H](C3CCCCC3)C[C@@H](OCCCCO)O2)CC1 | ? | . | . | . | . | .
O=C(c1cccnc1)N1CCN(Cc2cccc(Br)c2)CC1 | 12.6µM | 50.1µM | . | . | 3.55µM | 89.1µM
CC(C)(C)OC(=O)N1CCC(c2c(C(=O)N3CCN(Cc4ccccc4)CC3)cnn2-c2cccc(Cl)c2)CC1 | . | . | / | . | . | /
O=C(CSc1nnc(CNc2ccc(F)cc2)o1)OC1CCCCC1 | / | . | 21.2µM | . | ? | .
O=C(NCc1ccco1)c1ccccc1NS(=O)(=O)c1ccc(Cl)s1 | 20µM | . | ? | ? | ? | .
CN(C(=O)C=Cc1ccco1)c1ccccc1 | / | . | . | / | . | /
CCOc1ccc(/C=N/NC(=O)C(=O)N2CCCCCC2)c2ccccc12 | . | . | . | 71µM | . | .
Oc1c(Br)cc(Br)cc1/C=N/c1nccs1 | 1.6µM | . | 30µM | ? | . | /
C[C@H]([C@@H](N)C(=O)N[C@@H](C(=O)O)[C@@H]1O[C@H](n2ccc(=O)[nH]c2=O)[C@@H](O)[C@H]1O)[C@@H](O)c1ccc(O)cn1 | 3.2µM | . | . | ? | . | 56µM
COc1ccccc1CCn1c(=O)c(-c2cccs2)nc2cncnc21 | .[0.501 µM] | / | / | / | / | .
Cc1ccc(C)c(-n2c(SCC(=O)N3CCCC3)nnc2-c2ccccn2)c1 | . | . | . | 32µM | ? | .
SMILES | G9a block | HP1b binding inh | PLK1 PBD block | BAZ2B inh | JMJD2A Tudor | Sfp inh
N=C1c2ccccc2CN1c1ccc(N2CCOCC2)c(S(=O)(=O)Nc2ccc(Cl)cc2)c1 | / | / | / | ? | / | 10µM
COc1ccc(NC(=O)C(C)n2nc(-c3cc(C)ccc3C)c3c(c2=O)CCCC3)cc1 (stereo not given) | . | . | / | . | . | /
COc1ccc(Cl)cc1NC(=S)NNC(=O)CC(C)C | .[12.7 µM] | . | . | . | . | .
CC(C)Oc1ccc(CNC(=O)C2CCCN(S(=O)(=O)c3ccc4c(ccn4C)c3)C2)cc1 (stereo not given) | . | . | / | . | . | /
CC1Oc2ccccc2N(Cc2ccc(F)cc2)C1=O (stereo not given) | . | . | . | . | . | .
CC(NC(=O)CCC(=O)Nc1ccccc1O)c1ccccc1 (stereo not given) | / | . | . | / | . | /
CCOc1ccccc1NC(=O)Cn1c(=O)n(C(C)C)c(=O)c2oc3ccccc3c21 | . | . | / | . | . | /
O=C(Nc1cc(-c2ccc(Cl)cc2)no1)c1ccc(F)cc1 | . | . | / | . | . | /
O=C(O)/C=C\C(=O)Nc1ccccc1F | ? | . | . | . | . | .
NC(=O)c1ccc(NC(=O)COC(=O)CCC2CCCC2)cc1 | / | / | . | / | / | /
CC1CCN(CCCCOc2ccc(Br)cc2)CC1 | ? | . | . | . | 5.01µM | .
Nn1c(SCC(=O)Nc2ccccc2Oc2ccccc2)nnc1C1CC1 | 50µM | . | . | . | . | /
COc1ccc2oc(C(=O)OCC(=O)Nc3ccc(NC(C)=O)cc3)c(C)c2c1 | .[0.501 µM] | . | . | . | . | /
CNC(=O)NC(=O)C(C)OC(=O)c1c2c(nc3ccccc13)/C(=C/c1cccs1)CC2 (stereo not given) | . | . | . | . | . | 32µM
O=C1c2cccc3c([N+](=O)[O-])c(O)cc(c23)C(=O)N1Nc1ccccc1 | 20µM | ? | 27µM | ? | ? | .
N=c1c2c3c(sc2ncn1Nc1ccccc1)CCC3 | . | . | . | . | . | .
CN1CCN(C(=O)c2ccc3c(=O)n(-c4ccc(F)cc4)c(=S)[nH]c3c2)CC1 | ? | . | . | . | 10µM | .
COC(=O)/C=C/c1c(C)nc(NCc2ccccc2)nc1Cl | 50µM | . | . | ? | . | .
CC(=Cc1ccccc1)C=C1SC(=S)N(CCCC(=O)Nc2ccc(C(=O)O)cc2)C1=O | / | / | 23.8µM | / | / | /
CS(=O)(=O)N1CCN(c2ccc(NC(=S)NC(=O)c3ccc4c(c3)OCO4)cc2)CC1 | ? | . | . | . | . | .
Cc1cc(C)n(CC(O)CN2c3ccccc3Sc3ccccc32)n1 (stereo not given) | ? | . | . | 50µM | 32µM | .
COc1ccc(NC(=O)C(NCC(C)C)c2ccccc2)cc1Cl (stereo not given) | 50µM | 16µM | . | 40µM | 4.5µM | 50µM
CN(C(=O)c1sc2nc(N3CCOCC3)c3c(c2c1N)CCCC3)c1ccccc1 | ? | . | . | . | . | ?
O=C(O)/C=C\C(=O)Nc1ccccc1N1CCN(c2ccccc2)CC1 | 45µM | . | . | ? | . | ?
Nc1nnc(SC2CC(=O)N(c3ccccc3)C2=O)s1 (stereo not given) | 8.9µM | ? | 30µM | . | 45µM | 79µM
O=C(Cn1c(=O)oc2cc(Cl)ccc21)Nc1cccc(C(F)(F)F)c1 | . | . | / | . | . | /
CC(C)(C)OC(=O)CNC(=O)c1nc[nH]c1C(=O)N1CCc2ccccc2C1 | ? | . | . | . | . | .
CCN(CC)S(=O)(=O)c1ccc2oc(Nc3ccc(OC)cc3)nc2c1 | . | . | . | . | . | .
